Most compounds without a hit are left out; they make up all but 2.9% or so of the library.
PTAP TSG101 blk – blocks PTAP/TSG101 interaction to inhibit HIV-1 budding; Q99816; Fluorescence polarization, FITC-PTAP peptide / Tsg101 binding; 340,000 tested, under 10 active; Potency, µM (top dose mostly 115 µM), without a hit: top-dose activity change, negative = inhibition, hits mostly inhibitors; AID 493005; active = well fitted inhibition curve with a large enough effect in the main read-out, with a control signal flat, not every such curve was filed as active; inconclusive = small, poorly fitted or top-dose-only effect, or effect the other way, or a change in a side signal; inactive = no such curve, though single readings can be large or run the other way; note: potency is the fitted concentration of half-maximal effect; % of control where 0% means no effect
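Fluorescence polarization binding of Tsg101 binding domain (10 uM final) to FITC-labeled PTAP peptide (50 nM final) in HEPES pH 7.5 buffer with NaCl, Tween 20, EDTA, TCEP. Compounds added before peptide; binding 20 min at RT.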
MmCpn inh – blocks the Methanococcus maripaludis chaperonin Mm-Cpn; purified Mm-Cpn ATPase, ADP Transcreener TR-FRET; Potency, µM (doses to about 76.9 µM), without a hit: at the top dose activity, negative = inhibition, usual class: inhibitors; 330,000 compounds, 0.031% hits; AID 504842; active = well fitted inhibition curve with a large enough effect; inconclusive = small, poorly fitted or top-dose-only effect; note: potency is the fitted concentration of half-maximal effect; % is set by controls: 0 for no effect and ±100 for the full control effect; nearly all actives have a fitted effect of over 80% in size
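Purified archaeal chaperonin (25 nM final) was preincubated with compound for 10 min at 37°C, then ATP (10 uM final) was added for 30 min at 37°C in Tris pH 7.4/KCl/MgCl2/DTT buffer. ADP was quantified by HTRF Transcreener TR-FRET.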
D3 antag – blocks the human D3 dopamine receptor; D3R cells, DiscoveRx beta-arrestin luminescence, antagonist mode; active compounds read low; 360,000 compounds, 2.5% hits; P35462; max response, negative = inhibition, %; in the data active = max response below about -50%; inconclusive = no clear call, values can overlap the other calls; note: % is set by controls: 0 for no effect and ±100 for the full control effect
Target sequence (P35462 whole entry, looked up): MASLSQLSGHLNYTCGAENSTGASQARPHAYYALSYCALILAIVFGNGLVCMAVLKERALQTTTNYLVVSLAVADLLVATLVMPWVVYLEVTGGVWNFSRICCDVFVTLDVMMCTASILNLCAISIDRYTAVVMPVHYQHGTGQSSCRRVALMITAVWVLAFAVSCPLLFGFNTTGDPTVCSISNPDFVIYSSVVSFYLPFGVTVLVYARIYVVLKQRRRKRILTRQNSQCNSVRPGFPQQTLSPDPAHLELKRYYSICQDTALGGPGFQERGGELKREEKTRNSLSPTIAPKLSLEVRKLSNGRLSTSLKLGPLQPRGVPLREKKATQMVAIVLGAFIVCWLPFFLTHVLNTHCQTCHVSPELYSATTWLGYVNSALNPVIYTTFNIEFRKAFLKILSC
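Cells expressing the human receptor were seeded at 1500 cells/well, incubated overnight at 37 degrees C in 5% CO2, then exposed to library compounds with dopamine controls for 90 minutes at 37 degrees C before luminescent detection.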
Rango dissoc inh – inhibitors of RanGTP-induced Rango-importin beta complex dissociation; O95149+P62826; Biochemical FRET Rango-importin beta, RanGTP-induced dissociation; Potency, µM (series often up to 46.1 µM), for inactives: top-dose activity change, negative = inhibition; 340,000 compounds, 0.071% hits; note: potency is the fitted concentration of half-maximal effect; % of control where 0% means no effect; nearly all actives have a fitted effect of over 45% in size
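Recombinant Rango FRET biosensor (EYFP–snurportin 1 IBB–cerulean CFP10) at 0.1 uM premixed with 0.25 uM importin beta in PBS, 1 mM DTT, 0.02% Tween-20, 0.1% BSA. Compound added 5 min; RanGTP-RCC1 (0.6 uM Ran, 2 mM GTP, 0.2 uM RCC1) then triggers release, read at 45 min.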
DRD3 agonist – D3 dopamine receptor (human) agonism; D3R DiscoveRx beta-arrestin cells, luminescence, 90 min; max activation, %; 410,000 compounds, 0.58% hits; AID 652048; in the data active = max activation above about 30%; note: 0% is about no effect
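Cells at 1500/well, incubated overnight, then treated with pinned compounds (dopamine as control) for 90 min at 37 degrees C. DiscoveRx reagent added for 30 - 60 minutes at room temperature; luminescence read.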
Rango-impB inh – prevents formation of the Rango-importin beta complex; Q14974; Rango CFP/YFP FRET sensor + importin beta, 45 min; Potency, µM (highest dose often 92.2 µM), for inactives: at the top dose inhibition of complex formation; 340,000 compounds, 0.031% hits; AID 540263;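 note: potency is the fitted concentration of half-maximal effect; 0% = DMSO wells and 100% = buffer wells lacking importin beta; nearly all actives have a fitted effect of over 15% in size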
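FRET biosensor (snurportin 1 IBB flanked by EYFP and cerulean), 50 nM, with compound 5 min, then 0.125 microM importin beta in PBS, 1 mM DTT, 0.02% Tween-20, 0.1% BSA. CFP/YFP ratio read after 45 min at room temperature; pre-read flags interference.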
The depositor's hits bear a star; ? = inconclusive; · = not tested or not shown. Unless noted, calls come from the whole dose curve.

SMILES | PTAP TSG101 blk | MmCpn inh | D3 antag | Rango dissoc inh | DRD3 agonist | Rango-impB inh
CC(=O)N(c1ccc2oc(=O)sc2c1)S(=O)(=O)c1cccs1 | -5% | -2% | -51* | 31% | 6 | -1%
CCOc1ccc(NC(=O)C2CCCN(c3nn4cc(-c5ccc(OC)cc5)nc4s3)C2)cc1 (stereo not given) | · | · | · | · | -3 | ·
CC(C)Cc1nnc(NC(=O)CCC(=O)N2CCN(Cc3ccc(F)cc3)CC2)s1 | -6% | -7% | 2 | 3% | 1 | 1%
CC[C@H]1OC(=O)[C@H](C)[C@@H](O[C@H]2C[C@@](C)(OC)[C@@H](O)[C@H](C)O2)[C@H](C)[C@@H](O[C@@H]2O[C@H](C)C[C@H](N(C)C)[C@H]2O)[C@](C)(O)C[C@@H](C)[C@@H]2N[C@@H](COCCOC)O[C@@H]([C@H]2C)[C@]1(C)O | · | · | · | · | -8 | ·
Cc1[nH]nc(SCC(=O)N2CCC(C)CC2)c1[N+](=O)[O-] | 5% | 2% | -51* | -4% | -2 | 1%
O=C(COC(=O)CN1C(=O)COc2ccccc21)NC1CCCCC1 | 0% | 0% | -15 | -27% | -11 | -1%
CC(C)(C)OC(=O)NCCCCCNC(=O)c1nc[nH]c1C(=O)NCC(=O)OCc1ccccc1 | -3% | 2% | 110 | -16% | 27 | -5%
COc1ccc2[nH]c3c(c2c1)CCN1C(=O)C(CC(=O)NCCCn2ccnc2)C[C@H](C(=O)N(C(C)C)C(C)C)[C@@]31C (stereo not given in full) | -4% | -1% | 5 | 0% | 51* | -3%
CCOc1cccc(-c2nnc3sc(COc4ccccc4)nn23)c1 | -4% | 0% | 22 | -2% | 38* | 2%
Cc1cc(C)c(S(=O)(=O)Nc2cc(SCC(=O)O)c(O)c3ccccc23)cc1C | 5% | -2% | -54* | -2% | -10 | -4%
COC(=O)c1[nH]c2cc(OC)ccc2c1NC(=O)CCN1CCN(c2cccc(C)c2C)CC1 | -3% | 0% | -80* | -14% | -3 | -4%
COc1ccc(-c2nncnn2)cc1 | -3% | -1% | -52* | ? | -2 | -3%
CCCCNc1c(-c2ccc(OC)c(Sc3ccc(OC)cc3)c2)nc2ccccn12 | · | -3% | -16 | ? | -2 | ?
CN(C)c1ccc(C(=S)N2CCN(Cc3ccccc3)CC2)cc1 | -2% | 1% | -50* | 15% | -19 | 0%
O=c1ccc2ccccc2c2ccccc12 | · | · | -79* | · | -11 | ·
CC(CCc1ccccc1)NC(=O)CN(C)Cc1ccccc1F (stereo not given) | -2% | 2% | -1 | 13% | 41* | 2%
COc1ccccc1N1CCN(CC(O)COCCOc2ccc(Br)cc2)CC1 (stereo not given) | -2% | 0% | -86* | -6% | -12 | 5%
O=[N+]([O-])c1ccc(C2=NN(CCO)C(=Nc3ccc(OC(F)(F)F)cc3)SC2)cc1 | 0% | 0% | -56* | 1% | 10 | 1%
CC(NC(=O)/C(C#N)=C/c1ccc([N+](=O)[O-])o1)c1ccccc1 (stereo not given) | -1% | -5% | -96* | ? | -7 | ?
Cc1ccc(N(C)S(=O)(=O)c2nnc(NC(=O)c3ccco3)s2)cc1 | 1% | -1% | ? | 5% | -16 | -1%
CC(C)CCNC(=O)CN1C(=O)CSc2ccc(S(=O)(=O)N3CCC(C)CC3)cc21 | · | · | · | · | -14 | ·
CCN1CCN(C(=O)/C=C/c2ccc(C(C)C)cc2)CC1 | -1% | · | ? | 9% | -20 | 1%
COc1ccc2sc(-c3ccccc3OC)c(-c3ccc(OC)c(F)c3)c2c1 | 2% | ? | -13 | 3% | 9 | -4%
CC1C(=O)N(Cc2cn(CC3CCCCC3)nn2)CCS(=O)(=O)N1Cc1ccc(-c2ccccc2)cc1 (stereo not given) | · | · | -16 | · | -8 | ·
CCC(CC)=N/N=C/c1c(O)n(CC)c2cc(C3=NNC(=O)CC3)ccc12 | 4% | 0% | -53* | ? | -2 | ?
SMILES | PTAP TSG101 blk | MmCpn inh | D3 antag | Rango dissoc inh | DRD3 agonist | Rango-impB inh
Cc1ccc2[nH]c(=O)c(N3CCOCC3)c(-c3ccccc3)c2c1 | -7% | -4% | 30 | -12% | 33* | -4%
CSCC(C)N1CCC(n2nccc2NC(=O)CCCc2ccccc2)CC1 (stereo not given) | ? | 0% | 1 | -21% | -7 | ?
COc1cccc(C(=O)Nc2nnc(Cc3ccc(OC)c(OC)c3)s2)c1 | -2% | 1% | -8 | 0% | 2 | -1%
O=C(c1ccccc1)N1CCCCC(Sc2nnnn2-c2ccccc2)C1=O (stereo not given) | -6% | 0% | -60* | 2% | -10 | -7%
Cc1cccc2nc(-c3ccccn3)c(Nc3ccccc3)n12 | · | · | · | · | -29 | ·
NC(=O)C1CCN(C2CC(=O)NC2=O)CC1 (stereo not given) | -5% | 0% | 31 | -13% | 4 | -1%
O=C/C(=C\Nc1ccc(S(=O)(=O)CCO)cc1)c1nc2cc(Cl)ccc2o1 | -3% | -1% | -51* | ? | -24 | ?
CCCCC(=O)Nc1nc2ccc3nc(C)sc3c2s1 | -1% | -1% | -80* | -15% | -5 | -1%
CCOC(=O)c1c(NC(=O)Cc2ccccc2)sc2c1CCN(C)C2 | -4% | -9% | ? | -5% | -11 | -2%
CC1(C)Cc2c(sc(NC(=O)c3ccc(C(=O)c4ccccc4)cc3)c2C(N)=O)C(C)(C)N1 | -1% | 2% | -50* | 2% | -11 | ?
COC(=O)c1sc(-c2ccccc2)cc1NC(=O)Nc1ccc(F)cc1 | · | · | · | · | 4 | ·
O=C(NC(c1ccc(Cl)cc1)c1ccsc1)C1CCN(Cc2cccc(C(F)(F)F)c2)CC1 (stereo not given) | · | · | -93* | · | -21 | ·
CC(=O)Nc1ccc(CN2CCCCCCC2)cc1 | -3% | 1% | ? | 4% | -3 | 0%
CC(NC(=O)/C(C#N)=C/c1ccco1)c1ccccc1 (stereo not given) | -3% | -1% | 3 | 2% | 9 | 1%
CCc1c(C2(O)CCCCC2)[nH]c2cnccc12 | -5% | -1% | -53* | 0% | -7 | 0%
COc1ccccc1/C=C/C(=O)OC(C)CN1CCCCC1 (stereo not given) | -2% | -2% | -60* | 0% | -14 | 2%
Cc1ccc(Nc2sc(C(=O)c3ccccc3)c(N)c2S(=O)(=O)c2ccccc2)cc1Cl | · | · | · | · | 2 | ·
O=C(COc1ccccc1F)Nc1ccc2nc(SCCOc3ccccc3)sc2c1 | · | · | · | · | -2 | ·

Screening data (PubChem BioAssay)
